Counter-ions that a name gives are not always drawn.
System: Saccharomyces cerevisiae
Experiment: fraction of cells in G1 phase (DNA content, flow cytometry); higher = more cells with unreplicated DNA (G1 delay)
Details: temperature: 30 C; YPD; JTY2953 pdr5 snq2 (sensitized); drug added to: cultures diluted from stationary phase; 6-7 h
How it was run: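 Library drugs were added to S. cerevisiae in YPD at 30°C, with fixation after 6–7 h for sensitized JTY2953 diluted 1∶200 from overnight and given a final 20 µg/ml, 6 h for dividing JTY2953, and 4.33 h for BY4741. Ethanol-fixed cells stained with SYTOX Green were read by flow cytometry, 10,000 events each. The G1 fraction is the ratio of the Dean-Jett-Fox G1 peak area to the G1 plus G2/M areas.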

First: Cn1c(=O)c2c(ncn2CC2OCCO2)n(C)c1=O [Doxofylline] (75.1149 µM)
Second: CC(=O)CCCCn1c(=O)c2c(ncn2C)n(C)c1=O [Pentoxifylline] (71.8614 µM)
The “fraction of cells in G1 phase” value of the first is lower: 0.465 for the first, 0.487 for the second.

Going from CCOC(=O)C1=C[C@@H](OC(CC)CC)[C@H](NC(C)=O)[C@@H](N)C1 [Oseltamivir] (64.0179 µM) to CC[C@H](C)C(=O)O[C@H]1CCC=C2C=C[C@H](C)[C@H](CC[C@@H]3C[C@@H](O)CC(=O)O3)[C@H]21 [Mevastatin] (51.2132 µM), the “fraction of cells in G1 phase” value rises from 0.472 to 0.502.

Going from C[C@@H](O)[C@@H]1NC(=O)[C@H](CCCCN)NC(=O)[C@@H](Cc2c[nH]c3ccccc23)NC(=O)[C@H](Cc2ccccc2)NC(=O)[C@@H](NC(=O)[C@H](N)Cc2ccccc2)CSSC[C@@H](C(=O)N[C@H](CO)[C@@H](C)O)NC1=O [Octreotide] (19.6221 µM) to CC(C)CN(C[C@@H](O)[C@H](Cc1ccccc1)NC(=O)O[C@H]1CCOC1)S(=O)(=O)c1ccc(N)cc1 [Amprenavir] (39.554 µM), the “fraction of cells in G1 phase” value falls from 0.478 to 0.472.

Going from COc1ccc(/C=C/C(=O)Nc2ccccc2C(=O)O)cc1OC [Tranilast] (61.0986 µM) to O=C(O)COC(=O)Cc1ccccc1Nc1c(Cl)cccc1Cl [Aceclofenac] (56.4665 µM), the “fraction of cells in G1 phase” value falls from 0.546 to 0.489.

First: Nc1nnc(-c2cccc(Cl)c2Cl)c(N)n1 [Lamotrigine] (78.0958 µM)
Second: O=C(O)Cc1ccccc1Nc1c(Cl)cccc1Cl [Diclofenac, Na] (67.5321 µM)
The “fraction of cells in G1 phase” value of the first is higher: 0.493 for the first, 0.473 for the second.

Compared with CC(C)[C@H]1CC[C@H](C(=O)N[C@H](Cc2ccccc2)C(=O)O)CC1 [nateglinide] (63.0056 µM), COC(=O)C1=C(C)NC(C)=C(C(=O)OC)C1c1ccccc1[N+](=O)[O-] [Nifedipine] (57.7463 µM) is higher in “fraction of cells in G1 phase” value: 0.489 for the first, 0.551 for the second.

Going from CN(C)CCC(c1ccc(Cl)cc1)c1ccccn1 (stereo not drawn) [Chlorpheniramine maleate] (72.7812 µM) to CN(CCOc1ccc(CC2SC(=O)NC2=O)cc1)c1ccccn1 (stereo not drawn) [Rosiglitazone maleate] (42.2386 µM), the “fraction of cells in G1 phase” value rises from 0.452 to 0.574.

Compared with CN(C)CCc1c[nH]c2ccc(C[C@H]3COC(=O)N3)cc12 [zolmitriptan] (65.9179 µM), CN(C)CCCC1(c2ccc(F)cc2)OCc2cc(C#N)ccc21 (stereo not drawn) [Citalopram] (61.652 µM) is lower in “fraction of cells in G1 phase” value: 0.474 for the first, 0.454 for the second.

Going from C[C@@H]1C(=O)O[C@H]2C[C@@]34[C@H]5C[C@@H](C(C)(C)C)[C@]36[C@@H](OC(=O)[C@@H]6O)O[C@@]4(C(=O)O5)[C@]21O [Ginkgolide a] (48.9705 µM) to C[C@@H](O)[C@H]1C(=O)N2C(C(=O)O)=C(S[C@@H]3CN[C@H](C(=O)N(C)C)C3)[C@H](C)[C@H]12 [Meropenem] (52.1553 µM), the “fraction of cells in G1 phase” value falls from 0.512 to 0.495.

Compared with CCC[C@@H]1C[C@@H](C(=O)N[C@@H]([C@H]2O[C@H](SC)[C@H](O)[C@@H](O)[C@H]2O)[C@H](C)Cl)N(C)C1 [Clindamycin HCl] (47.0598 µM), COc1ccc(C[C@H](N)C(=O)N[C@H]2[C@@H](O)[C@H](n3cnc4c(N(C)C)ncnc43)O[C@@H]2CO)cc1 [Puromycin 2HCl] (36.7377 µM) is lower in “fraction of cells in G1 phase” value: 0.505 for the first, 0.5 for the second.

Compared with O=S(=O)(c1cccc2cnccc12)N1CCCNCC1 (54.8998 µM), Cc1ccc(/C(=C\CN2CCCC2)c2ccccn2)cc1 [Trans-triprolidine HCl] (71.8389 µM) is lower in “fraction of cells in G1 phase” value: 0.529 for the first, 0.521 for the second.

Going from CC(C)(C)NCC(O)c1ccc(O)c(CO)c1 (stereo not drawn) [Salbutamol sulfate] (83.5711 µM) to COc1ccc2cc([C@H](C)C(=O)O)ccc2c1 [Naproxen] (86.8561 µM), the “fraction of cells in G1 phase” value falls from 0.535 to 0.514.

First: CC(C)OC(=O)C(C)(C)Oc1ccc(C(=O)c2ccc(Cl)cc2)cc1 [Fenofibrate] (55.4261 µM)
Second: COc1ccc2c(c1)c(CC(=O)O)c(C)n2C(=O)c1ccc(Cl)cc1 [Indomethacin] (55.8977 µM)
The “fraction of cells in G1 phase” value of the first is lower: 0.497 for the first, 0.519 for the second.

Going from CCN(CC)CCCC(C)Nc1c2ccc(Cl)cc2nc2ccc(OC)cc12 (stereo not drawn) [Quinacrine 2HCl dihydrate] (50.004 µM) to COc1ncnc(NS(=O)(=O)c2ccc(N)cc2)c1OC [Sulfadoxine] (64.4467 µM), the “fraction of cells in G1 phase” value falls from 0.529 to 0.474.

Compared with CN(Cc1cc(Br)cc(Br)c1N)C1CCCCC1 [Bromhexine HCl] (53.1721 µM), Cc1cnc(C(=O)NCCc2ccc(S(=O)(=O)NC(=O)NC3CCCCC3)cc2)cn1 [Glipizide] (44.8889 µM) is higher in “fraction of cells in G1 phase” value: 0.466 for the first, 0.577 for the second.

First: CCn1cc(C(=O)O)c(=O)c2cc(F)c(N3CCNCC3)cc21 [Norfloxacin] (62.6295 µM)
Second: COC(=O)c1ccc(=O)c2nc3c(=CO)c(O)cc(=O)c3[nH]c12 [Lomofungin] (63.6422 µM)
The “fraction of cells in G1 phase” value of the first is lower: 0.455 for the first, 0.495 for the second.

First: Nc1nc(O)c2ncn(CCC(CO)CO)c2n1 [Penciclovir] (78.9694 µM)
Second: O=C1CC2(CCCC2)CC(=O)N1CCCCN1CCN(c2ncccn2)CC1 [Buspirone HCl] (51.8789 µM)
The “fraction of cells in G1 phase” value of the first is lower: 0.461 for the first, 0.499 for the second.

First: CC[C@]1(O)C[C@@H]2CN(CCc3c([nH]c4ccccc34)[C@@](C(=O)OC)(c3cc4c(cc3OC)N(C)[C@H]3[C@@](O)(C(=O)OC)[C@H](OC(C)=O)[C@]5(CC)C=CCN6CC[C@]43[C@@H]65)C2)C1 [Vinblastine sulfate] (21.9998 µM)
Second: CC(C)(C)[C@]1(O)CCN2C[C@H]3c4ccccc4CCc4cccc(c43)[C@@H]2C1 [Butaclamol (+)] (55.3201 µM)
The “fraction of cells in G1 phase” value of the first is lower: 0.495 for the first, 0.535 for the second.

First: CCCCNC(=O)NS(=O)(=O)c1ccc(C)cc1 [Tolbutamide] (73.9774 µM)
Second: Cc1cn([C@H]2C[C@H](N=[N+]=[N-])[C@@H](CO)O2)c(=O)[nH]c1=O [3'-azido-3'-deoxythymidine] (74.8374 µM)
The “fraction of cells in G1 phase” value of the first is higher: 0.505 for the first, 0.488 for the second.

From the supplement of paper PMC3342239
